A number with no mark means an inactive call. Inconclusive results are not listed. Active and inactive are the calls of the source. Unless noted, the call rests on the fitted dose curve.

Experiment [1] can be described thus: Nuclear factor erythroid 2-related factor 2/antioxidant responsive element (Nrf2/ARE) small molecule agonists: qHTS cell viability counter screen in human keratinocytes (AID 1919968; active means well fitted curve in the direction sought with a large enough effect in the repeat runs; an effect the other way counts as inactive or inconclusive; further: nearly all actives have a fitted effect of over 55% in size; further: potency means the concentration at half of the fitted maximal effect). The method in brief:
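After a 5 h attachment period, ARE-reporter keratinocytes were dosed with compounds in DMSO and then cultured 23 h at 37 C. Cell viability came from CellTiter-Fluor signal read after a further 1 h.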
(Quantitative high-throughput screening tests each substance at several concentrations.)

A short description of experiment [2]: Nuclear factor erythroid 2-related factor 2/antioxidant responsive element (Nrf2/ARE) small molecule agonists: luciferase reporter gene qHTS assay in human keratinocytes (AID 1919969). Further: nearly all actives have a fitted effect of over 35% in size. Further: potency means the concentration at half of the fitted maximal effect. Background: In a reporter assay the amount or activity of a reporter protein is the signal.
Experiment [3] addresses Gonadotropin-releasing hormone receptor (Homo sapiens) (UniProt P30968). As to the kind of experiment: Human gonadotropin-releasing hormone receptor (GnRHR) small molecule agonists, calcium flux assay in GnRHR-HEK293 cells (AID 1920063). Further: nearly all actives have a fitted effect of over 35% in size. Further: potency means the concentration at half of the fitted maximal effect. The essentials: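 We seeded human GnRHR-expressing HEK293 cells for 18 hours, loaded them with calcium dye for an hour at 37 C, added test compounds, and recorded fluorescence intensity kinetically for three minutes.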

The target of experiment [4] is KiSS-1 receptor (Homo sapiens) (UniProt Q969F8). As to the kind of experiment: Human kisspeptin (KISS1R) small molecule agonists, calcium flux assay in KISS1R-HEK293 cells (AID 1920064; active means well fitted curve in the direction sought with a large enough effect in the repeat runs; an effect the other way counts as inactive or inconclusive). The essentials:
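Kinetic calcium assay, 1 s sampling over 3 min at Ex/Em 480/540, in HEK293 cells engineered with human KISS1R; compounds delivered in DMSO after 1 h dye loading.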
For orientation: Calcium flux is commonly read through the fluorescence of an indicator in the cells.

Experiment [5] is described as follows: G protein-coupled receptor (GPCR) small molecule agonists, calcium flux assay: HEK293 wild type cell line counter screen (AID 1920065). The essentials:
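Calcium-sensitive dye, loaded 1 h at 37 C into cells cultured 18 h, reports compound-evoked calcium release as fluorescence (Ex/Em 480/540), measured over 3 min. Agonist mode; 15-point titrations, triplicate.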

Experiment [6] can be described thus: p53 small molecule agonists, cell-based qHTS assay with rat liver microsomes (AID 1963578). The method in brief: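 Read-out is beta-lactamase reporter fluorescence (LiveBLAzer, 2 h, room temperature, dark) in p53RE-bla cells treated 16 h at 37 C with compound, rat liver microsomes and NADPH, both 0.5 mg/mL final.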
Experiment [7] is described as follows: p53 small molecule agonists, cell-based qHTS assay with human liver microsomes: qHTS cell viability counter screen (AID 1963579). Further: nearly all actives have a fitted effect of over 45% in size. Further: potency means the concentration at half of the fitted maximal effect. The essentials:
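Cells carrying the p53 response-element beta-lactamase reporter are treated for 16 h at 37 C with test compounds in the presence of human liver microsomes and NADPH (both 0.5 mg/mL final); ATP-based CellTiter-Glo luminescence then reports viability.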

Experiment [8] in a line: p53 small molecule agonists, cell-based qHTS assay with rat liver microsomes: qHTS cell viability counter screen (AID 1963580). Further: nearly all actives have a fitted effect of over 45% in size. Further: potency means the concentration at half of the fitted maximal effect. The essentials: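 In HCT-116 cells carrying a p53 response element-bla reporter, compounds were metabolically activated in situ by rat liver microsomes with NADPH over 16 h. Cell ATP content then served as the cytotoxicity measure.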
A short description of experiment [9]: p53 small molecule agonists, cell-based qHTS assay: qHTS cell viability counter screen (AID 1963581). Further: nearly all actives have a fitted effect of over 45% in size. Further: potency means the concentration at half of the fitted maximal effect. The method in brief:
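Following 5 h attachment, HCT-116 p53RE-bla cells took up compound for 16 h at 37 C; the reporter was read with B/G FRET substrate (2 h RT), and viability then via CellTiter-Glo ATP luminescence.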

Experiment [10] is described as follows: p53 small molecule agonists, cell-based qHTS assay (AID 1963582; active means well fitted activation curve with a large enough effect in the signal ratio in the repeat runs, not every such curve was filed as active; the % refers to the signal ratio). The essentials: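 In this cell-based concentration-response screen, a p53 response element drives beta-lactamase; cells received DMSO-borne compounds after 5 h culture and were incubated a further 16 h before FRET substrate development.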
Experiment [11] concerns the target 5-hydroxytryptamine receptor 2A (Homo sapiens) (UniProt P28223). As to the kind of experiment: 5-hydroxytryptamine receptor 2A (HTR2A) small molecule agonists, cell-based qHTS assay (AID 1963587). Further: nearly all actives have a fitted effect of over 30% in size. Further: potency means the concentration at half of the fitted maximal effect. The essentials: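 HTR2A-CHO cells, plated 18 h at 37 C/5% CO2, dye-loaded 1 h at 37 C; compounds in DMSO added by pin tool (agonist mode). Intracellular calcium flux read as kinetic fluorescence on FDSS over 2 min at 1 s intervals.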

Experiment [12] deals with Muscarinic acetylcholine receptor M1 (Homo sapiens) (UniProt P11229). As to the kind of experiment: Cholinergic receptor muscarinic 1 (CHRM1) small molecule antagonists, cell-based qHTS assay (AID 1963588). Further: nearly all actives have a fitted effect of over 40% in size. The essentials:
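CHRM1-CHO calcium-flux assay, antagonist mode. Cells were seeded 18 h, dye-loaded 1 h at 37 C and given compound for 5 min at RT, then acetylcholine was added at 50nM. FDSS fluorescence was read 3 min; 15 concentrations, three runs.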

Experiment [13] shares this target. As to the kind of experiment: Cholinergic receptor muscarinic 1 (CHRM1) small molecule agonists, cell-based qHTS assay (AID 1963589). Further: nearly all actives have a fitted effect of over 35% in size. Further: potency means the concentration at half of the fitted maximal effect. The essentials:
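Measures agonist-induced intracellular calcium rise. Stable human CHRM1 CHO line, 1 h dye load at 37 C, compounds from DMSO, kinetic fluorescence read.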

Experiment [14] in a line: cAMP Responsive Elements (CRE) small molecule agonists, cell-based qHTS assay (AID 1963590). The method in brief:
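A CRE-responsive beta-lactamase reporter in HEK 293T cells was used. Treatment ran 3 h at 37 C; detection used LiveBLAzer B/G FRET substrate for 2 h at room temperature.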

Experiment [15] can be described thus: cAMP Responsive Elements (CRE) small molecule antagonists, cell-based qHTS assay (AID 1963591; active means well fitted inhibition curve with a large enough effect in the signal ratio in the repeat runs, not every such curve was filed as active; the % refers to the signal ratio). The method in brief: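 HEK293T cells carrying a CRE-driven beta-lactamase reporter receive compound and NKH477 (0.25 uM final) for 3 h. Fluorescence from LiveBLAzer B/G FRET substrate is read after 2 h at room temperature.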
The target of experiment [16] is Beta-2 adrenergic receptor (Homo sapiens) (UniProt P07550). As to the kind of experiment: Adrenergic beta2 receptor (ADRB2) small molecule antagonists, cell-based qHTS assay (AID 1963592). Further: series mostly up to about 92 µM; nearly all actives have a fitted effect of over 50% in size. The method in brief: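 Cells (CHO, stable ADRB2 overexpression) incubated 18-20hr at 37C; compounds added from DMSO; agonist mix (1nM isoproterenol, 100uM IBMX, 25uM Ro-20-1724) added; 0.5hr RT; d2-cAMP and anti-cAMP-cryptate added; 1hr RT; 665/615 nm read.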

The target of experiment [17] is D(2) dopamine receptor (Homo sapiens) (UniProt P14416). As to the kind of experiment: Dopamine D2 receptor (DRD2) small molecule agonists, cell-based qHTS assay (AID 1963594). Further: nearly all actives have a fitted effect of over 35% in size. The method in brief:
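HEK293 cells stably expressing DRD2 were cultured 24 h at 37 C, then given Ro20-1724 (0.1 mM final) and compounds for 10 min at room temperature. NKH477 (200nM) was then added for 30 min. cAMP was read by HTRF.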

Experiment [18] has the same target. As to the kind of experiment: Dopamine D2 receptor (DRD2) small molecule antagonists, cell-based qHTS assay (AID 1963595; active means well fitted inhibition curve with a large enough effect in the signal ratio in the repeat runs, with a control signal flat; the % refers to the signal ratio; further: potency means the concentration at half of the fitted maximal effect). The essentials: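 DRD2-HEK293; 0.1 mM Ro20-1724; cpd 10 min RT; NKH477 200 nM + quinpirole 12 nM, 30 min RT; HTRF cAMP (cAMP-d2/anti-cAMP cryptate), 665/620 nm ratio after 1 h.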
Experiment [19] deals with 5-hydroxytryptamine receptor 2A (Homo sapiens) (UniProt P28223). As to the kind of experiment: 5-hydroxytryptamine receptor 2A (HTR2A) small molecule antagonists, cell-based qHTS assay (AID 1963586). Further: nearly all actives have a fitted effect of over 45% in size. The essentials:
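Antagonist-mode intracellular calcium assay: DOI (4 nM) added after 5 min compound pre-incubation at room temperature to dye-loaded HTR2A-CHO cells. Fluorescence followed for 3 min, sampled every second.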

The nature of experiment [20]: p53 small molecule agonists, cell-based qHTS assay with human liver microsomes (AID 1963577). Further: potency means the concentration at half of the fitted maximal effect. The essentials:
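Compounds act here after metabolic activation: human liver microsomes and NADPH, both at 0.5 mg/mL final, were co-added to p53RE-bla cells. Incubation ran 16 h at 37 C, followed by LiveBLAzer detection.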

Chain of D(2) dopamine receptor (Homo sapiens) (P14416 whole entry, looked up): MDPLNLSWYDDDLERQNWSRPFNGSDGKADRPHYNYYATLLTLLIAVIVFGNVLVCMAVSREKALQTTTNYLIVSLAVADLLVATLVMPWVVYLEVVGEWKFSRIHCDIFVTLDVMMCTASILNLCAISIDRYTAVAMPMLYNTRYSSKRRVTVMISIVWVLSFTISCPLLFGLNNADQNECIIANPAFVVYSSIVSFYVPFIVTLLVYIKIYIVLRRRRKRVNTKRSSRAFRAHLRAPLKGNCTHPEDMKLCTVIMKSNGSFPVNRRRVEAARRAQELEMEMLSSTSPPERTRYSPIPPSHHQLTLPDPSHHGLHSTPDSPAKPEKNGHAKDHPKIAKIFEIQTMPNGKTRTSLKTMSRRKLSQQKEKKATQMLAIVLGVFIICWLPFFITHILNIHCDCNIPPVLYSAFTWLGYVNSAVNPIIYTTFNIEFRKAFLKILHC
Chain of KiSS-1 receptor (Homo sapiens) (Q969F8 whole entry, looked up): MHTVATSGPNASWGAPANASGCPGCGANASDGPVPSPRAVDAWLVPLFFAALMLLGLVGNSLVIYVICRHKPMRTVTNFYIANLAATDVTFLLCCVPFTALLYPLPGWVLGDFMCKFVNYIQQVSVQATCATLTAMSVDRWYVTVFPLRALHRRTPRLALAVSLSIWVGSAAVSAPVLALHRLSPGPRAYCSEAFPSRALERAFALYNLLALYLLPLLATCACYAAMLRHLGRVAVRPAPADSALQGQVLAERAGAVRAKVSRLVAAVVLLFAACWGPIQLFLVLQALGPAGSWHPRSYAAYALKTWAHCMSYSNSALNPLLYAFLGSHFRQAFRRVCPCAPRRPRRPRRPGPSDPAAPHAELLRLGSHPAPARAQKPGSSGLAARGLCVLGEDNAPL
Chain of 5-hydroxytryptamine receptor 2A (Homo sapiens) (P28223 whole entry, looked up): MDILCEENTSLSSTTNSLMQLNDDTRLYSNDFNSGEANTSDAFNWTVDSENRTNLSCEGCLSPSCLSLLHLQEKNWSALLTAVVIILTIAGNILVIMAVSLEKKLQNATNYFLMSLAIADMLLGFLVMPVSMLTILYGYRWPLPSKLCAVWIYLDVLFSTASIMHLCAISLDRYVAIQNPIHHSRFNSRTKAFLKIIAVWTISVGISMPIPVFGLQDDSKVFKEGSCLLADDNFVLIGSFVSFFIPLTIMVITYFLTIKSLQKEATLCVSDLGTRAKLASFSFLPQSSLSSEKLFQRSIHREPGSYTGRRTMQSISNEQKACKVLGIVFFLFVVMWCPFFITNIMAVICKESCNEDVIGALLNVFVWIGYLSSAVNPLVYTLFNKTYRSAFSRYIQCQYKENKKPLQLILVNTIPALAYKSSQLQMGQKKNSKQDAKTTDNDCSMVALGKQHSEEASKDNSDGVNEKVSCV
Chain of Muscarinic acetylcholine receptor M1 (Homo sapiens) (P11229 whole entry, looked up): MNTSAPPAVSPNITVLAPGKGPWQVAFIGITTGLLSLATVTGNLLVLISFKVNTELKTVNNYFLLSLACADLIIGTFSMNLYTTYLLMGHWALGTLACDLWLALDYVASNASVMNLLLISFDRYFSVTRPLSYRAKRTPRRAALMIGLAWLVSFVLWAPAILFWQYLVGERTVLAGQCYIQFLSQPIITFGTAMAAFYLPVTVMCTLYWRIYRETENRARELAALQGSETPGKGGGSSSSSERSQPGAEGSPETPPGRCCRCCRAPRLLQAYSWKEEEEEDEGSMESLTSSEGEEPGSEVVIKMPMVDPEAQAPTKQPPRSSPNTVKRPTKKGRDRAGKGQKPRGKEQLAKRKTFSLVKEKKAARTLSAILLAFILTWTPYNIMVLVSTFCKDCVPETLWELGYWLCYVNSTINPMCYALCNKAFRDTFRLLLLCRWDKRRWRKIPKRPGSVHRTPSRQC
Chain of Gonadotropin-releasing hormone receptor (Homo sapiens) (P30968 whole entry, looked up): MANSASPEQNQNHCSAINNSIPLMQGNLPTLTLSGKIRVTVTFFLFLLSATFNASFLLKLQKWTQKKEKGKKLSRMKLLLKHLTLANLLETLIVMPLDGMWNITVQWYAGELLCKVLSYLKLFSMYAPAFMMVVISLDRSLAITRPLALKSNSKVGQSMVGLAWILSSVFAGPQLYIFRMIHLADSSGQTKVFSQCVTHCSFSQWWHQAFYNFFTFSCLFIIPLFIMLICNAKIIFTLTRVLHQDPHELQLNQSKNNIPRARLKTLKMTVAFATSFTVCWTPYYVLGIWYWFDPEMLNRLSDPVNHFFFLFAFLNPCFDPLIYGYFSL
Chain of Beta-2 adrenergic receptor (Homo sapiens) (P07550 whole entry, looked up): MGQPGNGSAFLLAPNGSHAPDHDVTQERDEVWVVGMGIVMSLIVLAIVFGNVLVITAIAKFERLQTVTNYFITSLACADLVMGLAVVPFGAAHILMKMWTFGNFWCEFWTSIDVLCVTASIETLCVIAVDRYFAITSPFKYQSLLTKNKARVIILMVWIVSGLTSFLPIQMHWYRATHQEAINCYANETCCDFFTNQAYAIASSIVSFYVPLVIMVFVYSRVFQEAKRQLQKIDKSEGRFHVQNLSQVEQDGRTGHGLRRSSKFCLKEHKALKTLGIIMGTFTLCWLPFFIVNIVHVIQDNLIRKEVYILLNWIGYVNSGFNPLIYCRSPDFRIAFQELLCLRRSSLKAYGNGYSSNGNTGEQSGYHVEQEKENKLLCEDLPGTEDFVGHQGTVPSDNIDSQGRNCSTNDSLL

For the molecule `O=CCCl`, the Potency result in [1], in [2], in [3], in [4], in [5] and in experiment [6] was “inactive” throughout. The Potency result in experiment [7], in [8], in experiment [9], in [10], in experiment [11] and in experiment [12] was “inactive” in each case. In addition, the Potency result in [13], in [14], in [15], in experiment [16], in [17] and in [18] was “inactive” in each case.

With `C=CCC1([C@H](C)CCC)C(=O)NC(=O)NC1=O`, the Potency result in [1], in [2], in experiment [3], in [4], in [5] and in [6] was “inactive” in each case. Further, the Potency entry in [7], in experiment [8], in experiment [9], in experiment [10], in experiment [14] and in experiment [15] was “inactive” in each case. The Potency result in [16], in experiment [17] and in [18] was “inactive” in each case.

Turning to `O=S1(=O)OC(c2cc(Br)c(O)c(Br)c2)(c2cc(Br)c(O)c(Br)c2)c2ccccc21`, the Potency was 14.1 µM (active) in experiment [1], 21 µM (active) in experiment [7], 18.7 µM (active) in experiment [8] and 18.7 µM (active) in [9]. Also, the Potency entry in experiment [2], in [3], in [4], in experiment [5], in [6] and in experiment [19] was “inactive” in each case. In addition, the Potency entry in [11], in experiment [12], in [13], in experiment [14] and in experiment [15] was “inactive” in each case.

Take `CCC(C)c1cc([N+](=O)[O-])cc([N+](=O)[O-])c1OC(=O)C=C(C)C` (stereo not drawn): the Potency is 48.6 µM (active) in experiment [1] and 24.3 µM (active) in [2]. The Potency result in [3], in experiment [4], in experiment [5], in [20], in experiment [8] and in experiment [9] was “inactive” each time. The Potency entry in experiment [19], in experiment [12], in [16] and in experiment [18] was “inactive” throughout.

Turning to `CCOP(=S)(OCC)SCn1nnc2ccccc2c1=O`, the Potency result in experiment [1], in experiment [2], in experiment [3], in experiment [4], in [5] and in experiment [7] was “inactive” each time. Also, the Potency result in experiment [8], in experiment [10], in experiment [11], in [12], in [13] and in experiment [16] was “inactive” throughout. For the same molecule, the Potency result in [17] and in experiment [18] was “inactive” each time. Besides, the Potency in experiment [20] is 3.24 µM (active).

Turning to `COC(=O)C1(O)c2ccccc2-c2ccccc21`, the Potency entry in experiment [1], in [2], in [3], in [4], in experiment [5] and in experiment [6] was “inactive” throughout. Moreover, the Potency result in experiment [7], in experiment [8], in experiment [9], in experiment [10], in experiment [11] and in [12] was “inactive” in each case. Further, the Potency entry in [13], in experiment [14], in [15], in [16], in experiment [17] and in experiment [18] was “inactive” throughout.

`COc1cccc(C(=O)CCN[C@@H](C)[C@H](O)c2ccccc2)c1`: the Potency result in experiment [1], in [3], in [4], in [5], in experiment [6] and in [7] was “inactive” each time. Also, the Potency entry in experiment [8], in [9], in experiment [10], in experiment [12], in [13] and in experiment [14] was “inactive” each time. Besides, the Potency entry in experiment [16] and in experiment [17] was “inactive” in each case. Besides, the Potency in experiment [2] was 33.5 µM (active); in [18], 15 µM (active).

In the case of `CC[C@H](C)[C@H]1O[C@]2(C=C[C@@H]1C)C[C@@H]1C[C@@H](C/C=C(\C)[C@@H](O[C@H]3C[C@H](OC)[C@@H](O[C@H]4C[C@H](OC)[C@@H](NC)[C@H](C)O4)[C@H](C)O3)[C@@H](C)/C=C/C=C3\CO[C@@H]4[C@H](O)C(C)=C[C@@H](C(=O)O1)[C@]34O)O2`, the Potency is 9.69 µM (active) in [1]; 11 µM (active) in [3]; 28.9 µM (active) in experiment [7]; 14.5 µM (active) in experiment [8]; 10.2 µM (active) in experiment [9]; 38.9 µM (active) in [11]. In addition, the values for the Potency in experiment [13] and in experiment [18] were 38.9 µM (active) and 13.7 µM (active), respectively. Also, the Potency entry in experiment [2], in experiment [4], in [5], in [20], in experiment [19] and in experiment [17] was “inactive” each time.

The record behind these values is PubChem BioAssay (Tox21).
